ATXN viability = reduces viability in counter-screen for ATXN expression inhibitors; S2 cells (HEK-293 line with an ATXN2-luciferase reporter) viability, CellTiter-Fluor protease fluorescence, 24 h; Potency, µM (top dose mostly 56.7 µM), most hits filed as cytotoxic; 0.49% of 400,000 active; note: nearly all actives have a fitted effect of over 40% in size
ATXN2 expr inh = inhibitors of ATXN2 expression | HEK-293 ATXN2-luciferase reporter, luminescence, 24 h | Potency, µM (highest dose often 57 µM), hits mostly inhibitors | 0.72% of 360,000 active; note: nearly all actives have a fitted effect of over 55% in size
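ATXN2-luciferase reporter cells (luciferase flanked by upstream and downstream ATXN2 gene portions) were treated 24 h at 37 °C with compounds at up to 57 uM. SteadyGlo luminescence gave expression; GF-AFC fluorescence gave viability.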
TDP1 cell CPT = growth inhibition of DT40 Tdp1-/-;hTDP1 cells with camptothecin (screen for TDP1 inhibitors). Potency, µM (top dose mostly 46.2 µM), most hits filed as inhibitors. chicken DT40 Tdp1-/-;hTDP1 cells + 20 nM CPT, ATP luminescence, 48 h. 12% of 420,000 active; note: nearly all actives have a fitted effect of over 55% in size
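Chicken DT40 Tdp1-/- cells stably complemented with human TDP1 were seeded at 400 cells/well in medium containing 20 nM camptothecin, exposed to pin-transferred compounds, and grown at 37 °C for at least 48 hr. Viability was read as ATP luminescence.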
TDP1 cell noCPT = qHTS for Inhibitors of human tyrosyl-DNA phosphodiesterase 1 (TDP1): qHTS in cells in absence of CPT; Potency, µM (highest dose often 46.2 µM), usual class: inhibitors; AID 686978, 2013; 15% of 420,000 active; DT40 Tdp1-/- hTDP1 cells, no CPT, ATP luminescence, 48 h; note: nearly all actives have a fitted effect of over 55% in size
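A cellular qHTS used chicken DT40 cells lacking endogenous Tdp1 but carrying stably transfected human TDP1. Compounds were applied without camptothecin, and cell growth kinetics were judged by ATP-dependent luminescence after ≥48 hr.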
HepG2 viability = HepG2 cytotoxicity, counter-screen for TGF-b inhibitors; HepG2 CAGA-GFP viability, ATP luminescence, 18 h; Potency, µM (top dose mostly 46.1 µM), most hits filed as cytotoxic; 0.76% of 410,000 active; AID 588856
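HepG2 CAGA-GFP cells (1000/well, DMEM with 1% FBS) received compound, then TGF-beta at 500 pg/mL final, and were incubated 18 hours at 37 degrees C. Viability was read by CellTiter-Glo luminescence. Media-only wells were set as complete cell-killing and DMSO as no toxicity.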
TGFb SMAD3 inh = TGF-b pathway inhibition; AID 588855; Potency, µM (highest dose often 46.1 µM), usual class: inhibitors; HepG2 CAGA-GFP TGF-b/SMAD3 reporter, GFP fluorescence, 18 h; TGF-beta stimulated, 500 pg/mL final; 1.2% of 410,000 active; note: nearly all actives have a fitted effect of over 65% in size
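TGF-beta reporter screen: HEPG2 CAGA-GFP, 1% FBS, 500 pg/mL TGF-beta final, 18 h; per-cell GFP summed per well; curves fitted and categorized by class.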
Numbers stand for hits; 0 = inactive; ? = inconclusive; - = no result shown; ! = a repeat was not active; [ ] = dose if it differs, or a comment. A selection: hits, their analogues and other compounds. The true share with any hit is near 17%. Calls come from the whole dose curve; as a rule, active = well fitted curve in the direction sought with a large enough effect; inconclusive = small, poorly fitted or top-dose-only effect, or another doubt; inactive = no such curve, though single readings can be large; an effect the other way counts as inactive or inconclusive.

SMILES	ATXN viability	ATXN2 expr inh	TDP1 cell CPT	TDP1 cell noCPT	HepG2 viability	TGFb SMAD3 inh
CC(C)(C)OC(=O)N1CCC(c2c(C(=O)Nc3cccc(C(F)(F)F)c3)cnn2-c2ccc(F)cc2F)CC1	-	-	?	?	0	?
COc1cccc(CNC(=O)CSc2nc(=O)n(Cc3ccncc3)c3c2CCC3)c1	0	0	0	0	0	0
C=CCN(C(=O)c1csnn1)C(C(=O)NC1CCCC1)c1ccccc1F (centres undefined)	0	0	0	0	0	0
N#Cc1cnn(-c2nc3sc4c(c3c(=O)[nH]2)CCCC4)c1N	0	0	21µM	15µM	0	0
COc1ccc2sc(-c3ccc(S(C)(=O)=O)cc3)c(C(=O)NCCc3c[nH]c4ccccc34)c2c1	0	0	20.6µM	16.4µM	0	0
C/C=C1\COC(C(=O)NCCCN2CCCC2=O)(C(F)(F)F)C=C1C=C(C)C (centres undefined)	0	0	20.6µM	18.4µM	11.2µM!	?
Cc1cccc2c1N(CCCOc1ccccc1)C(=O)C2=O	0	0	9.2µM	16µM	0	?
O=C(CSc1nnc2c(n1)[nH]c1ccc(F)cc12)N1CCOCC1	0	0	0	0	0	0
COc1ccc(OCC(=O)Nc2cc(-c3nn4c(C)nnc4s3)ccc2C)cc1	0	0	0	0	0	?
COc1ccc(C(=O)NCCn2cc(SCC(=O)Nc3ccc(F)cc3)c3ccccc32)cc1	32µM	?	?	?	0	?
CCCCOc1cccc(C(=O)Nc2cc(NC(=O)c3ccco3)ccc2OC)c1	?	?	18µM	21µM	0	?
Cn1nnnc1SCCNCc1ccccc1OCc1ccc(F)cc1	0	0	0	0	0	0
CN1CCN(c2nc3ccccn3c(=O)c2/C=C(\C#N)S(=O)(=O)c2ccc(Cl)cc2)CC1	0	0	0	0	0	0
Cc1cc(C)cc(N(C(=O)c2snc(C(N)=O)c2N)C(C(=O)NCC2CCCO2)c2ccc(C)o2)c1 (centres undefined)	0	0	?	20.6µM	0	0
CCS(=O)(=O)N1CCN(c2ccc([N+](=O)[O-])c(N3CCOCC3)c2)CC1	?	0	0	0	0	0
CC1(C(=O)NCc2cccc3ccccc23)CCN1Cc1ccc2ccccc2c1 (centres undefined)	?	0	18µM	18µM	0	?
O=C(N/N=C\c1cn[nH]c1-c1ccc(Cl)cc1)c1cccs1	0	-	0	0	0	10µM
CCCC(=O)N/C(N)=N/c1nc(C)c2cc(C)ccc2n1	?	0	18µM	23µM	0	0
Cc1ccccc1CSc1nc2n(n1)C(c1cccs1)C1=C(CCCC1=O)N2 (centres undefined)	0	0	20.6µM	18.4µM	0	?
Cc1cc(C)c(NC(=O)CNC(=O)COC(=O)C2=COCCO2)c(C)c1	0	0	0	0	0	0
CCN(c1ccc(Cl)cc1)S(=O)(=O)c1nnc(NC(=O)c2ccccc2C)s1	-	-	16.4µM	14.6µM	0	0
C[C@@H]1CN(Cc2ccc3c(c2)CN(Cc2cccn2-c2ccc(Cl)cn2)CCO3)C[C@H](C)O1	0	-	0[9.04 µM]	0	-	-
COc1ccc(S(=O)(=O)Nc2cccc3c2O[C@@H](CN(C)CC2CC2)[C@@H](C)CN([C@@H](C)CO)C3=O)cc1	0	0	0	0	0	0
CCOc1ccc(NC(=O)C2CCC(CNS(=O)(=O)c3ccc(Br)s3)CC2)cc1 (centres undefined)	0	0	0	?	0	0
CCCC[n+]1c(C)sc2ccc(C)cc21	0	0	?	?	0	0
SMILES	ATXN viability	ATXN2 expr inh	TDP1 cell CPT	TDP1 cell noCPT	HepG2 viability	TGFb SMAD3 inh
COc1cccc(-c2ccc(NC(=O)C3CCCN(Cc4ccc(CO)o4)C3)cc2)c1 (centres undefined)	0	0	16µM	16µM	0	0
O=C(CSc1ccc2ccccc2c1)Nc1ccncc1	0	0	?	14.6µM	0	0
CC1(C)CC2(CC(c3ccccc3)Oc3cc(O)ccc32)NC(=S)N1 (centres undefined)	0	0	21µM	21µM	0	?
Cc1c(NC(=O)C(C)Oc2ccccc2F)c(=O)n(-c2ccccc2)n1C (centres undefined)	0	0	0	0	0	0
COc1ccc(-c2sc3ccc(OC)cc3c2C#Cc2cncn2C)cc1	0	0	?	?	0	?
COc1ccc(-c2sc3cc4c(cc3c2C#Cc2cncn2C)OCO4)cc1	0	0	26µM	15µM	0	0
COc1ccc(CC(=O)Nc2ccc(-c3noc(-c4cc(OC)c(OC)c(OC)c4)n3)cc2)cc1	0	0	?	?	0	0
Cc1ccc(C(=O)Nc2ccc(S(=O)(=O)NCc3ccco3)cc2)cc1	0	0	?	?	0	0
COc1cc(OC)cc(-c2cc3nc(C)c(CCC(=O)NCCc4cccc(C)c4)c(C)n3n2)c1	0	0	16µM	?	0	0
CCOc1ccc2[nH]c(=O)c(CN(CCCN3CCOCC3)C(=O)Nc3ccc(F)cc3)cc2c1	0	0	0	0	0	0
COc1ccc(-c2cc(NC=O)c3ncc(-c4ccc(C(C)=O)cc4)n3c2)cn1	0	0	5.2µM	7.3µM	0	0
COc1ccccc1NC1=C(N2CCCCC2)C(=O)c2ccccc2C1=O	?	?	2.1µM	1.8µM	16µM	?
O=C(NC1CCCCCC1)C1CCN(C(=O)N2CCOc3ccccc32)CC1	-	-	?	?	0	0
S=C(NN=Cc1ccccn1)N(Cc1ccccn1)Cc1ccccn1	?	7.9µM	0.65µM	0.92µM	0	?
Cc1ccc(C)c(-c2nnc(NC(=O)c3ccc4c(c3)OCCO4)o2)c1	-	-	18µM	8.2µM	0	?
CCOC(=O)c1c(NC(=O)CSc2nc3ccccc3c(=O)n2-c2ccccc2)sc(C(C)=O)c1C	0	0	0	0	0	0
COc1cccc(OCc2nnc(SCC(=O)NCc3ccco3)n2CCc2ccccc2)c1	0	0	16.4µM	23.1µM	0	0

Compound activity (PubChem)
